Source: PubChem BioAssay (EPA / NIEHS)
Active and inactive are the calls of the source. Rule for the calls: active = hit-call score of the fitted dose curve at least 0.9, where 1 is the maximum; inactive = score below 0.9.

read-out: Apoptosis regulator Bcl-2 (Homo sapiens) (UniProt P10415); assay: LTEA_HepaRG_BCL2: Life Technologies and Expression Analysis (LTEA) Assay for Bcl-2 gene using HepaRG (AID 2283475); conditions: mRNA level, 48 h; actives raise or lower the signal;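 note: BCL2 transcript by TaqMan qRT-PCR normalised to ACTB GAPDH and POLR2A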
Protocol: LTEA_HepaRG is a cell based, multiplexed-readout assay that uses HepaRG, a human liver cell line, with measurements taken at 48 hours after chemical dosing on a 96-well plate.LTEA_HepaRG_BCL2 is one of 102 assay component(s) measured in the LTEA HepaRG cell culture assay. It is a marker of Cell proliferation, survival, death.Data from the assay component LTEA_HepaRG_BCL2 was analyzed into 1 endpoint. This assay endpoint, LTEA_HepaRG_BCL2, was analyzed with bidirectional fitting relative to DMSO as the negative control and baseline of activity. Using a type of inducible reporter, measures of mRNA induction for gain or loss-of-signal activity can be used to understand regulation of transcription factor activity. To generalize the intended target to other relatable targets, this assay endpoint is annotated to the cell cycle intended target family, where the subfamily is Cell proliferation, survival, death.
A total of 1060 chemcials from the ToxCast library were tested in eight-point concentration-response experiments. Cell culture and cytotoxicity assays were conducted at Thermo Fisher Scientific's Custom Services facility (Madison, WI). A single lot of human HepaRG cells (Thermo Fisher Scientific, Frederick, MD) was used for the cell culture experiments. 96-well format collagen type I coated plates of human HepaRG cells were prepared using established methods. Briefly, cryopreserved HepaRG cells were thawed, plated at a density of approximately 100,000 cells/well in HepaRG Thaw, Plate, and General Purpose media (HPRG770, Thermo Fisher Scientific), and incubated for 48 hours. 0.5% DMSO was selected as vehicle control to balance the requisite need of DMSO in HepaRG cultures to maintain differentiation (for example, baseline metabolism, proportions of hepatocytes vs. cholangiocytes), while enabling further hepatic receptor pathway activation (for example, PXR and CAR) in response to chemical exposure. 48 hours after plating, the culture medium was replaced with HepaRG Serum-Free Incudtion Media. Cells were exposed to each test chemical in duplicate and maintained in CO2 incubators for another 48 hours. Chemical plates were thawed to room temperature and 200x concentrations of treatment groups were prepared. 8-point conentration-reponse curves were made with the highest exposure at 100 uM, followed by half-log dilutions, all in 0.5% DMSO. Each test plate contained variouse controls, induction positive controls (1mM phenobarbital), cytotoxicity positive controls ([…] aflatoxin B1), vehicle controls (0.5% DMSO), and total lysis controls (0.5% DMSO). Cell morphology images were taken using an Essen IncuCyte FLR automated microscope, with six 96-well plates imaged in about 24 minutes. Images were captured and exported and JPEG files. Spent culture media was transfered to black-well plates for the LDH assay, and remaining media was sorted at -80 C for later use. Cells were treated with RLT buffer and frozen until shipped for gene expression analysis. Total RNA was isolated from the cell suspension in 75 uL of Buffer RLT (Qiagen, Germantown, MD 20874) by Quintiles/Expression Analysis (Durham, NC) using a custom isolation procedure. Total RNA from each plate well was transferred to a preamplification plate. Fluidigm's 96.96 Dynamic ArrayTM (Fluidigm, Amsterdam, the Netherlands) technology was used for gene expression analyses by quantitative reverse transcription polymerase chain reaction (qRT-PCR, performed by Quintiles/Expression Analysis, Durham, NC)89. Standard TaqManTM Assays (Applied Biosystems/ThermoFisher Scientific, Foster City, CA) were used to assess the expression of 93 genes selected based on their selectivity and sensitivity to important hepatic receptors known to be modulated by environmental chemicals; importance in human hepatocyte functionality; and hepatotoxicity. […]

Sequence of Apoptosis regulator Bcl-2 (Homo sapiens) (P10415 whole entry, looked up): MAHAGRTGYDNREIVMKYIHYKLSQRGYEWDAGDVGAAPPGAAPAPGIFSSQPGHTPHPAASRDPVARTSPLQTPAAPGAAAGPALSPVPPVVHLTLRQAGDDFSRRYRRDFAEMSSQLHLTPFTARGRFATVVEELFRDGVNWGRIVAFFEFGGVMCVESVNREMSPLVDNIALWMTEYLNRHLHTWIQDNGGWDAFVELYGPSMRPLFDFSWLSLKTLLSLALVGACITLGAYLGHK

Row | SMILES | outcome | AC50
1 | CN(C)[C@@H]1C(=O)C(C(N)=O)=C(O)[C@@]2(O)C(=O)C3=C(O)c4c(O)cccc4[C@@](C)(O)[C@H]3C[C@@H]12 | inactive | –
2 | Cc1ccc(N)cc1 | inactive | –
3 | Cc1ccc(N=C=O)cc1N=C=O | – | 23.6 µM (active)
4 | COC(=O)c1ccccc1N | inactive | –
5 | Cc1cc(N=Nc2ccccc2C)ccc1N | – | 78 µM (active)
6 | C1=Cc2cccc3cccc1c23 | inactive | –
7 | CCOC(=O)[C@]1(c2ccccc2)Oc2ccccc2[C@@H]1N | – | 88.7 µM (active)
8 | Nc1ccc(Cl)cc1N | – | 28.8 µM (active)
9 | O=C(O)C1C2CCC(O2)C1C(=O)O (stereo not given) | inactive | –
10 | c1ccc(N=Nc2ccccc2)cc1 | inactive | –
11 | O=C(Oc1ccc(Br)cc1)N1CCN2CCC1CC2 | inactive | –
12 | COP(=S)(OC)SCN1C(=O)c2ccccc2C1=O | inactive | –
13 | N#CC(Br)(Br)C(N)=O | inactive | –
14 | CCN(CC)CCO | inactive | –
15 | O=[N+]([O-])c1ccc(Oc2ccc(Cl)cc2Cl)cc1 | inactive | –
16 | Nc1ccc([N+](=O)[O-])cc1 | inactive | –
17 | Cc1ccc([N+](=O)[O-])cc1 | inactive | –
18 | ClC1=C(Cl)[C@]2(Cl)[C@H]3[C@H]([C@@H]4C=C[C@H]3C4)[C@@]1(Cl)C2(Cl)Cl | inactive | –
19 | CC(C)COC(=O)c1ccccc1C(=O)OCC(C)C | inactive | –
20 | CS(=O)(=O)NC(=O)c1cc(Oc2ccc(C(F)(F)F)cc2Cl)ccc1[N+](=O)[O-] | inactive | –

Row | SMILES | outcome | AC50
21 | CN(C)c1ccc(C(=O)c2ccc(N(C)C)cc2)cc1 | – | 8.06 µM (active)
22 | N#CC(Br)Br | inactive | –
23 | Nc1cc(Cl)cc(C(=O)O)c1Cl | inactive | –
24 | c1ccc2c(c1)-c1cccc3cccc-2c13 | inactive | –
25 | CC(C)(C)OOC(=O)c1ccccc1 | inactive | –
26 | O=C(Nc1ccccc1)c1ccccc1I | inactive | –
27 | C[C@]12C=CC3=C4CCC(=O)C=C4CC[C@H]3[C@@H]1CC[C@@H]2O | – | 14.8 µM (active)
28 | CCOc1cccc(C2(N3CCN(c4ccccc4)CC3)CCC(C)CC2)c1 (stereo not given) | inactive | –
29 | CCCCCOC(=O)c1ccccc1C(=O)OCCCCC | inactive | –
30 | CC(C)N(Cc1ccccc1)C(=O)C(C)(C)C | inactive | –
31 | CCN(CC)N=O | inactive | –
32 | Nc1ccc(Cc2ccc(N)cc2)cc1 | inactive | –
33 | COc1cc(C=O)cc2c1[C@H](COC(N)=O)[C@]1(OC(C)=O)ON2C[C@H]2[C@@H]1N2C(C)=O | inactive | –
34 | O=Cc1ccco1 | inactive | –
35 | Clc1ccc(C(c2ccc(Cl)cc2)C(Cl)(Cl)Cl)cc1 | – | 50 µM (active)
36 | [As]#[In] | inactive | –
37 | CCNS(=O)(=O)C(F)(F)C(F)(F)C(F)(F)C(F)(F)C(F)(F)C(F)(F)C(F)(F)C(F)(F)F | inactive | –
38 | [Cl-].[Cl-].[Hg+2] | inactive | –
39 | CCC[CH2][Sn]([Cl])([CH2]CCC)[CH2]CCC | – | 3.08 µM (active)
40 | CCCCCCCCCCCCCN1CC(C)OC(C)C1 (stereo not given) | inactive | –
